Only some compounds are listed: those with a hit (about 4.3% of all), similar ones and a draw of the others.
Wnt act: activators of Wnt/beta-catenin signaling. Wnt/beta-catenin reporter cell assay, activator, plate reader. AID 743398. 300,000 compounds, 1.2% hits. activation, % at 9.35 µM; in the data active = activation above about 30%, passing the limit was not always enough; inconclusive = no clear call, values can overlap the other calls;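 also: 0% = neutral control wells and 100% = positive control wells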
HSF1 activator: increases HSF-1 driven luciferase reporter signal; NIH3T3-HGL HSF-1 luciferase reporter, MG132, 8 h; 100% = twice DMSO control signal; activation, % at 9 µM; 300,000 compounds, 1.7% hits; AID 504408;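 active = mean replicate activation of at least 50% with a set share of replicates each reaching 50%; inconclusive = only one of those two conditions met; inactive = mean below 50% and too few replicates reaching it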;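 also: 0% = median of the neutral control wells and 100% = twice that signal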
esBAF inh: blocks esBAF chromatin remodeling in mouse ES cells; Bmi1-luciferase knock-in reporter, 24 h; 100% = twice the neutral-well signal; reporter increase, % at 12.5 µM; 350,000 compounds, 2% hits; in the data active = activation above about 40%; inconclusive = no clear call, values can overlap the other calls;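 also: 0% = median of the plate's neutral control wells and 100% = double that signal; a rise in the Bmi1 reporter signal indicates esBAF inhibition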
SMARCA2 activ: SMARCA2 function activation, primary screen. MG213 cells, MMTV-luciferase reporter, dexamethasone, overnight. activation, % at 9.1 µM. 370,000 compounds, 1% hits. AID 652017; in the data active = activation above about 7.8%;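 also: 0% = vehicle wells and 100% = reference activator wells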
HSF1 inhib: HSF1 inhibition | NIH3T3-HGL HSE-luciferase, MG132-induced, luminescence 8 h; hits give low values | activity change, negative = inhibition, % at 7.5 µM (by protocol) | 300,000 compounds, 0.77% hits;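 active = more than half of replicate wells show activity change below -50%, luminescence cut by over half; inconclusive = some wells, but at most half, below -50%; inactive = no replicate well below -50%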;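 also: luciferase reports HSF-1 transcriptional activity via heat shock element; 0% = median of DMSO wells and -100% = zero luminescence signal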
MITF TRPM1 HTS: increases MITF-driven TRPM1 promoter luciferase signal. SK-MEL-5 TRPM1-promoter luciferase, 24 h; % of positive control, neutral wells = 0. activation, % at 12.5 µM. 300,000 compounds, 0.75% hits. AID 588334;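 active = mean activation of at least 80% with every replicate also reaching 80%; inconclusive = mean reaches 80% but some replicate falls short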;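 also: 0% = neutral control wells and 100% = parthenolide positive control wells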
Active calls of the source: *; u = inconclusive; x = not tested or not shown.

SMILES | Wnt act | HSF1 activator | esBAF inh | SMARCA2 activ | HSF1 inhib | MITF TRPM1 HTS
O=C(COc1ccccc1)Nc1nc2c(s1)CCCC2 | 20 | 32 | 58* | 3 | 19 | 114*
CN(C)c1ccc(C2NC(=O)c3ccccc3N2)cc1 (stereo not given) | 31* | 78* | -24 | 4 | 54 | 77
Cc1ccc(S(=O)(=O)N[C@@H]2CC[C@@H](CC(=O)N3CCc4ccccc4C3)O[C@@H]2CO)cc1 | x | x | 0 | x | x | x
CO[C@@H]1CN(C)C(=O)c2cc(NC(=O)c3cccc(F)c3)ccc2OC[C@H](C)NC[C@@H]1C | x | x | -5 | x | x | x
COc1cc(/C=C2/NC(=O)N(Cc3ccccc3F)C2=O)ccc1O | 28 | 107* | x | -5 | 69 | -7
Cc1ccc(C(=O)N/N=C\c2ccc([N+](=O)[O-])s2)cn1 | -1 | -6 | x | -9 | -4 | -109
O=C(c1ccc(-c2cccc(C(F)(F)F)c2)o1)N1CCOCC1 | -1 | 22 | 71* | 4 | 12 | 57
Cc1ccccc1N=Nc1ccc(O)c2ncccc12 | -2 | 89* | x | 2 | 66 | -76
N/C(Cc1ccc(Cl)cc1Cl)=N\OC(=O)c1ccccc1F | u | 68* | x | 3 | 34 | 33
C[C@@H]1CCCCO[C@H](CN(C)C(=O)Nc2cccc3ccccc23)[C@@H](C)CN([C@H](C)CO)C(=O)c2cc(NC(=O)c3ccncc3)ccc2O1 | x | x | -7 | x | x | x
C[C@@H]1CCCCO[C@@H](CN(C)S(=O)(=O)c2ccccc2)[C@@H](C)CN([C@H](C)CO)C(=O)c2cc(NS(C)(=O)=O)ccc2O1 | x | x | -6 | x | x | x
Cc1ccc(CC2SC(N=C(N)N)=NC2=O)cc1 (stereo not given) | 2 | 81* | 1 | 0 | 34 | 4
Nc1ccc2c(c1)C(=O)c1ccccc1-2 | 32* | -3 | 15 | -2 | -10 | x
Cc1ccc(CNc2c(C=O)c(=O)[nH]c3ccccc23)cc1 | 1 | 63* | -1 | -1 | 17 | x
C[C@@H](O)C#Cc1cnc2c(c1)C(=O)N([C@@H](C)CO)C[C@H](C)[C@@H](CN(C)C(=O)c1ccccc1F)O2 | x | x | -1 | x | x | x
O=C(O)CCC(=O)N1N=C(c2c(-c3ccccc3)c3cc(Cl)ccc3[nH]c2=O)CC1c1ccco1 (stereo not given) | 1 | 16 | x | -1 | -5 | 2
Clc1ccc(-c2cnn3c(-c4ccncc4)ccnc23)cc1 | 64* | -8 | x | 3 | -7 | 15
C/C=C/c1cnc2c(c1)C(=O)N([C@H](C)CO)C[C@@H](C)[C@H](CN(C)C(=O)C1CCOCC1)O2 | x | x | 7 | x | x | x
COC(=O)c1nn(-c2ccc3c(c2)CCN3C(C)=O)cc1O | x | -61 | x | -5 | -58* | -72
COc1cccc(-c2ncc3ccccn23)c1 | 4 | 10 | 52* | 5 | -6 | 57
COCCNC(=O)C[C@@H]1C[C@H]2c3cc(NS(C)(=O)=O)ccc3O[C@H]2[C@H](CO)O1 | x | x | 2 | x | x | x
CCn1cc(Br)c(C(=O)Nc2cccc(Cl)c2)n1 | x | 0 | 36 | 2 | 4 | 48
Cc1nc2cc(NC(=O)Nc3ccc(Br)cc3)ccc2o1 | 14 | 58* | x | 0 | 19 | 64
CCOC(=O)C1=NN(C(=O)COc2ccccc2)C(O)(c2ccc(Br)cc2)C1 (stereo not given) | 0 | 290* | x | 2 | 212 | -3
CO[C@H]1CN(C)C(=O)c2ccc(NC(=O)NC(C)C)cc2OC[C@@H](C)N(Cc2ccc(-c3ccccn3)cc2)C[C@H]1C | x | x | -8 | x | x | x
SMILES | Wnt act | HSF1 activator | esBAF inh | SMARCA2 activ | HSF1 inhib | MITF TRPM1 HTS
CN1CCN(c2nc(-c3cccs3)cc(C(F)(F)F)n2)CC1 | x | 8 | 4 | -2 | -8 | x
O=C(CSc1nnc(-c2cccc(Br)c2)o1)NCC1CCCO1 (stereo not given) | -1 | x | -4 | -4 | x | x
C[C@@H]1CN([C@H](C)CO)C(=O)c2cccc(NC(=O)Nc3ccc4c(c3)OCO4)c2O[C@H]1CN(C)S(C)(=O)=O | x | x | 5 | x | x | x
CCn1c2ccccc2c2cc(NC(C)=O)ccc21 | x | 19 | -1 | 7 | 6 | -4
Cc1ccc(-n2ncc3c(NCc4cccnc4)ncnc32)cc1C | 13 | 55* | 75* | 1 | 37 | 69
C[C@@H]1CCCCO[C@H](CN(C)C(=O)C2CCCCC2)[C@H](C)CN([C@@H](C)CO)C(=O)c2cc(NS(C)(=O)=O)ccc2O1 | x | x | -1 | x | x | x
O=C(N=Nc1c(O)[nH]c2ccc(Br)cc12)c1ccco1 | 36* | x | 60* | 0 | x | x
CC1(C)CC(=O)C2=C(C1)Nc1ccccc1NC2c1cccnc1 (stereo not given) | x | -25 | x | -3 | -9 | 0
COc1ccc(SCC(=O)c2cc(C)c(OC(=S)N(C)C)c(C)c2)cc1 | 41* | 4 | 4 | 2 | 5 | 29
COc1ccccc1S(=O)(=O)N(C)C[C@H]1OCc2ccccc2-c2ccccc2C(=O)N([C@@H](C)CO)C[C@@H]1C | x | x | 0 | x | x | x
C[C@@H]1CCCCO[C@@H](CN(C)S(=O)(=O)c2cccs2)[C@H](C)CN([C@H](C)CO)C(=O)c2cc(NC(=O)Nc3cccc4ccccc34)ccc2O1 | x | x | -2 | x | x | x
CC(=O)Nc1ccc2c(c1)C(=O)N(C)[C@@H]1CC[C@H](CC(=O)NC3CCCCC3)O[C@@H]1CO2 | x | x | 4 | x | x | x
COc1ccc(NC(=O)Nc2cccc3c2O[C@@H](CN(C)C(=O)Nc2ccccc2)[C@H](C)CN([C@H](C)CO)C3=O)cc1 | x | x | 1 | x | x | x
COc1cccc(NC(=S)Nc2cccc3ccccc23)c1 | 12 | 6 | 55* | 1 | 12 | 15
Cc1cccc(NC(=O)c2sc3nc(-c4ccc(F)cc4)cn3c2C)n1 | x | -4 | 20 | 0 | -1 | 13
Fc1cccc2sc(Nc3nnc(-c4ccccc4)o3)nc12 | x | 73* | 36 | 3 | 49 | 11
COc1cccc(NC(=O)N[C@@H]2CC[C@@H](CC(=O)NCc3ccccn3)O[C@H]2CO)c1 | x | x | -1 | x | x | x
COCC(=O)Nc1ccc2c(c1)[C@H]1C[C@H](CC(=O)NCc3cc(F)ccc3F)O[C@@H](CO)[C@H]1O2 | x | x | 1 | x | x | x
c1ccc(-c2noc(C34CC5CC(CC(C5)C3)C4)n2)nc1 | x | 37 | 53* | 1 | 27 | 44
O=C(NCCNc1ccnc2cc(Cl)ccc12)c1ccccc1F | -5 | -83 | -1 | -2 | -79* | x
O=C(COc1ccc(Cl)cc1Cl)N1CCCCCC1 | x | 25 | 48* | 1 | 22 | x
CCC(=O)c1ccc(OCc2ccc(C(=O)OC)o2)c(OC)c1 | x | -9 | 16 | 1 | 7 | 8
Cc1cnc(C(=O)OCC(=O)Nc2sc3c(c2C#N)CCC3)cn1 | 0 | 0 | -3 | -1 | -1 | -10
O=c1[nH]c(-c2ccccc2)cnc1-c1ccccc1 | 37* | 21 | x | 4 | -1 | x
COc1ccccc1-c1cc(C(=O)N2CCOCC2)no1 | 29 | 27 | u | 4 | 16 | 105*
N#Cc1ccccc1NC(=O)CSC1=Nc2ccccc2C2CC=NN12 (stereo not given) | 47* | 15 | 3 | 3 | 3 | -18

Assay outcomes: PubChem BioAssay, several laboratories
